Holding throughout (design): scale not given: direction of the effect not stated beside the values
Experiment [1] has as its target Protein translocase subunit SecA (Escherichia coli (strain K12)) (UniProt P10408). The experiment is described as follows: Assay to Identify E. coli SecA ATPase Inhibitors. Type of experiment: functional. The note with it: 30 µM.
The target of experiment [2] is T1, Ubiquitin-activating enzyme e1, putative (Leishmania donovani (strain BPK282A1)) (UniProt E9BSI1).
T1 sequence (whole entry): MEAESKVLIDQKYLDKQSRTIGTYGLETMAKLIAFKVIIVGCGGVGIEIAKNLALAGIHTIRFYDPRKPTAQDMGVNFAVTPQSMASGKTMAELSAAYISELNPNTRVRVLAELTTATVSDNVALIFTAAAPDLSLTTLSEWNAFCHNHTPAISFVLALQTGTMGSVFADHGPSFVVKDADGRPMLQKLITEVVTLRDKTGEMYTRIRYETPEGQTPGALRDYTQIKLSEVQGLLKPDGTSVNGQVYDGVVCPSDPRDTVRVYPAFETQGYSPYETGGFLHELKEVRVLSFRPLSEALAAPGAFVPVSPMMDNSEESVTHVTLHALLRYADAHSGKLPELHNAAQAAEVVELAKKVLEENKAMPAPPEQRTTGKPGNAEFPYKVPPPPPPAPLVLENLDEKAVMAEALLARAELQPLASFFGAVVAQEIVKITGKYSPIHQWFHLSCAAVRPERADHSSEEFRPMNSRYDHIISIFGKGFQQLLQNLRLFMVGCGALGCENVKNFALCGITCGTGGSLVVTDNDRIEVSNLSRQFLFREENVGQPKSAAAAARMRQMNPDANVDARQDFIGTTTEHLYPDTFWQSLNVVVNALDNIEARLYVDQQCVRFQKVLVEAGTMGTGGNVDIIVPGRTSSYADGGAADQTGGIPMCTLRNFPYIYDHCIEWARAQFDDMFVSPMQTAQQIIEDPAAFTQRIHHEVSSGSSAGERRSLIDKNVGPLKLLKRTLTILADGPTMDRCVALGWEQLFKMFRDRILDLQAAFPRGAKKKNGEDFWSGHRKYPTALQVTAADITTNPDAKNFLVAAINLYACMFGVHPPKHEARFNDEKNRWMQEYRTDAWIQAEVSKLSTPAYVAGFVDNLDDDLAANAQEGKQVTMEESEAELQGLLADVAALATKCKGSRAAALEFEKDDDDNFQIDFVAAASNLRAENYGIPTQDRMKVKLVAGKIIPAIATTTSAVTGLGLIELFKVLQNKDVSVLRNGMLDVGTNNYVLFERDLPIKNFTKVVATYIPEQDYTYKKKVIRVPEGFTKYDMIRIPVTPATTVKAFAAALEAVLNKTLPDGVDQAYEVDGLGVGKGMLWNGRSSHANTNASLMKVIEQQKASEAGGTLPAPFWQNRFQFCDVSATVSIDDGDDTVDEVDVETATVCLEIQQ
The experiment is described as follows: Leishmania donovani Ubiquitin Activating Enzyme (LdE1). Conditions: 30 µM. Type of experiment: functional.

Experiment [3] addresses AMP-activated protein kinase, AMPK (Homo sapiens) (UniProt P54646+O43741+P54619+Q9UGJ0+Q9Y478+Q13131+Q9UGI9). The experiment is described as follows: AMP-dependent Kinase enzyme assay. An in vitro enzyme assay that detects ADP turnover that is directly proportional to AMPK activity. This uses naive AMPK that is activated during the assay with MK-8722. Format: functional. The note with it: 30 µM.

In experiment [4] the target is Sialic acid-binding Ig-like lectin 9 (Homo sapiens) (UniProt Q9Y336). The experiment is described as follows: Hs-Siglec9 ALPHAscreen SOP 20170721. The note with it: 10 µM.
Sialic acid-binding Ig-like lectin 9 (Homo sapiens), sequence (Q9Y336 whole entry): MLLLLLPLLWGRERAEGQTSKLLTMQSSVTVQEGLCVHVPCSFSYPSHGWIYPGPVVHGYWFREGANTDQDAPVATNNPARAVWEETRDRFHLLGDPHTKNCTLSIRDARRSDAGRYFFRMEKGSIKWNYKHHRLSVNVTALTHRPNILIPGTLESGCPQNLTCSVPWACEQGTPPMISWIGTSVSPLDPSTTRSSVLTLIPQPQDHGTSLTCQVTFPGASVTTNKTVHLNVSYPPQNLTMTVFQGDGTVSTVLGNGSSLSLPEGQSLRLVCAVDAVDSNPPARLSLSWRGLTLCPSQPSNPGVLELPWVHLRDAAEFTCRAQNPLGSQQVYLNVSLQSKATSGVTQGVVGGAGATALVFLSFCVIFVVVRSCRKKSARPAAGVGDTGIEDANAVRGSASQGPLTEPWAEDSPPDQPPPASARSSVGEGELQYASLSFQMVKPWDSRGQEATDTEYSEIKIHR
For a further experiment, the system named is Trypanosoma cruzi. The experiment is described as follows: Trypanosoma cruzi phosphomannomutase and mannose-1-phosphate guanylyltransferase assay. Format: functional. The note with it: 10 µM.
Experiment [5] concerns the target T2, Arginase-2, mitochondrial (Homo sapiens) (UniProt P78540).
T2 sequence (whole entry): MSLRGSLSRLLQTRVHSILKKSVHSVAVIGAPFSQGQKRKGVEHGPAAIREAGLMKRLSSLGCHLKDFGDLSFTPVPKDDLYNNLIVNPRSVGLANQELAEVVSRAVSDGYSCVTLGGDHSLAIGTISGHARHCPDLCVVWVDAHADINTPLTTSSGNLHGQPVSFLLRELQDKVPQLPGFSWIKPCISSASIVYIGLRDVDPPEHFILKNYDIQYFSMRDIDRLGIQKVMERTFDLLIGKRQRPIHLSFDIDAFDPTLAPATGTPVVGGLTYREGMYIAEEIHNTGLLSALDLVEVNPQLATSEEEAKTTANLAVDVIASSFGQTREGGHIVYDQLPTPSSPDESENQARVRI
The experiment is described as follows: in vitro enzyme assay to detect the production of urea directly proportional to the activity of Arginase II. Note: in the data most compounds retested in dose-response had high values. Type of experiment: functional. The note with it: 33.3 µM.

The target of experiment [6] is T3, Proteasome subunit beta (Trypanosoma cruzi) (UniProt O96673).
T3 sequence (whole entry): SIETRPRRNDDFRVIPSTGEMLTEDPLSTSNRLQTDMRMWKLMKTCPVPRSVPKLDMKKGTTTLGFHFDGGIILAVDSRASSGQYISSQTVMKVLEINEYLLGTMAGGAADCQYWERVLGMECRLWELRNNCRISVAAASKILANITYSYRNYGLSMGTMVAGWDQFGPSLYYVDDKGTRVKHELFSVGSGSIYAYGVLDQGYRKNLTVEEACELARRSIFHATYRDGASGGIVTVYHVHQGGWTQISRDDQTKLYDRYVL
The experiment is described as follows: Trypanosoma cruzi proteasome chymotrypsin-like activity (TcProtChymo) assay. Note: in the data most compounds retested in dose-response had high values. Format: functional. The note with it: 9.37 µM.

The species entered for a further experiment is Homo sapiens. The experiment is described as follows: To identify inhibition of the IFN signalling (Jak-Stat) pathway via expression of an eGFP reporter gene under the control of an IFN-stimulated response element (ISRE) containing MxA promoter. Format: functional. The note with it: 30 µM.
The target of experiment [7] is T4, Tyrosyl-tRNA synthetase, putative (Trypanosoma cruzi (strain CL Brener)) (UniProt Q4DSP6).
T4 sequence (whole entry): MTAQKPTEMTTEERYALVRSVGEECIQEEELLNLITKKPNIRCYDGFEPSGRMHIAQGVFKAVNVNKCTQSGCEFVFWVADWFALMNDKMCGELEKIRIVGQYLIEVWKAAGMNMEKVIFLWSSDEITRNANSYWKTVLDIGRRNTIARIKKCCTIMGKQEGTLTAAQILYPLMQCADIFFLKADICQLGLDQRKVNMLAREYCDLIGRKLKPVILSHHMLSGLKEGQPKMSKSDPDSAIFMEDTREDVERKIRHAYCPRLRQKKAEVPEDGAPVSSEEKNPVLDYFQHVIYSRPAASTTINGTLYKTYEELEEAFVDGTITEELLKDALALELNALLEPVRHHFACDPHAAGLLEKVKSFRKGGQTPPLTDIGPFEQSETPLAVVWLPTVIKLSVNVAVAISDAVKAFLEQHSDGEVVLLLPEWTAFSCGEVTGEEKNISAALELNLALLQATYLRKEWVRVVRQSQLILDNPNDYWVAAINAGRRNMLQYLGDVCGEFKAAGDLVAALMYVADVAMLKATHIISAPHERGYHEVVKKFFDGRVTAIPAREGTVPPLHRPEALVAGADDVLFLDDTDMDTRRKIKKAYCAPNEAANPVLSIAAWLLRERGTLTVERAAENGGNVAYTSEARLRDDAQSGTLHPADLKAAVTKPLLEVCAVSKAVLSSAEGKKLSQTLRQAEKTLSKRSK
The experiment is described as follows: Trypanosoma cruzi tyrosyl tRNA synthetase (TcYRS) _High Tyrosine SOP. Note: in the data most compounds retested in dose-response had high values. Type of experiment: functional. The note with it: 30 µM.

Experiment [8] addresses T4, Tyrosyl-tRNA synthetase, putative (Trypanosoma cruzi (strain CL Brener)). The experiment is described as follows: Trypanosoma cruzi tyrosyl tRNA synthetase (TcYRS) SOP. Type of experiment: functional. The note with it: 30 µM.
Experiment [9] deals with Chromo domain-containing protein 1 (Saccharomyces cerevisiae (strain ATCC 204508 / S288c) (Baker's yeast)) (UniProt P32657). The experiment is described as follows: ScCHD-1 Enzyme Inhibition Assay. Note: in the data most compounds retested in dose-response had high values. Format: functional. Conditions: 30 µM.
Chromo domain-containing protein 1 (Saccharomyces cerevisiae (strain ATCC 204508 / S288c) (Baker's yeast)), sequence (P32657 whole entry, the tested form may be a part): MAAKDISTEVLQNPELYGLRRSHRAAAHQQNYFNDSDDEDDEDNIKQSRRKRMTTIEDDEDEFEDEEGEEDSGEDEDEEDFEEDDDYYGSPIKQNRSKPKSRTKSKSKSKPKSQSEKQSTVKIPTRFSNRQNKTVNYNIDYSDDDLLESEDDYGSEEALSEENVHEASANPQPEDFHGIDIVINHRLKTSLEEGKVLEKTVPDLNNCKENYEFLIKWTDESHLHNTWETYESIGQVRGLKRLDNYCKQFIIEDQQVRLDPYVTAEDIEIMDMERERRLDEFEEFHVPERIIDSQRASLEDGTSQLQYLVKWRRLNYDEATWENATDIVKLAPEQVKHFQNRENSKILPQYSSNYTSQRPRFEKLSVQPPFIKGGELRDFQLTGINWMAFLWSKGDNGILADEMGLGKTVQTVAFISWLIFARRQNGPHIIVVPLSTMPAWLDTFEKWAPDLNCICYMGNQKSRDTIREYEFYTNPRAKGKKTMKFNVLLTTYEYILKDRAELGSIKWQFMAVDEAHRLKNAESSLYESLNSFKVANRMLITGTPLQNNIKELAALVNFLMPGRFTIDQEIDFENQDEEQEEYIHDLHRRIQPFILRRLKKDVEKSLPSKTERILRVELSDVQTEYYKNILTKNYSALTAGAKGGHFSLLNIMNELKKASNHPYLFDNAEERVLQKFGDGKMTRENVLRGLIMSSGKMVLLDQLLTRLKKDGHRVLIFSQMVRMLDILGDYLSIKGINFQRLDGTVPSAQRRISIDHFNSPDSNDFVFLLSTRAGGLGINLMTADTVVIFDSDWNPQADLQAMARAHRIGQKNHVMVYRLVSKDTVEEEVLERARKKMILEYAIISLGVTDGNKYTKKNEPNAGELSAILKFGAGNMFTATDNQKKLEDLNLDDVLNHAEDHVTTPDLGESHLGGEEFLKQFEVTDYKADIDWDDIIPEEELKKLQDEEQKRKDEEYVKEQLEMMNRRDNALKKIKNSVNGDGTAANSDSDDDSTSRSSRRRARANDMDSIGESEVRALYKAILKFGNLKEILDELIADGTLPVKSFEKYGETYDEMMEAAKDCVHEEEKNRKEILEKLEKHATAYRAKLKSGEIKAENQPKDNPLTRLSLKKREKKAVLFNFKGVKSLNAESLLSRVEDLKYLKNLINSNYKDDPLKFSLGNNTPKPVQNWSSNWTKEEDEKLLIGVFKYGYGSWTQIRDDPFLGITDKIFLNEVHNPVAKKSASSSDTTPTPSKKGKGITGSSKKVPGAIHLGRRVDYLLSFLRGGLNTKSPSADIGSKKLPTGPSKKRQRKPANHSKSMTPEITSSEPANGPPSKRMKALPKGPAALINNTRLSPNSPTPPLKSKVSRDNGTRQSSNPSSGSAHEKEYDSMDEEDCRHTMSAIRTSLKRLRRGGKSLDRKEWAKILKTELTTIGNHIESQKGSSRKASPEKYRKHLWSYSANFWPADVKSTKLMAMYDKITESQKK

The structures appear in SMILES notation. For some of these results: Entries with a potency or affinity are not part of this list.

Protein translocase subunit SecA (Escherichia coli (strain K12)), sequence (P10408 whole entry): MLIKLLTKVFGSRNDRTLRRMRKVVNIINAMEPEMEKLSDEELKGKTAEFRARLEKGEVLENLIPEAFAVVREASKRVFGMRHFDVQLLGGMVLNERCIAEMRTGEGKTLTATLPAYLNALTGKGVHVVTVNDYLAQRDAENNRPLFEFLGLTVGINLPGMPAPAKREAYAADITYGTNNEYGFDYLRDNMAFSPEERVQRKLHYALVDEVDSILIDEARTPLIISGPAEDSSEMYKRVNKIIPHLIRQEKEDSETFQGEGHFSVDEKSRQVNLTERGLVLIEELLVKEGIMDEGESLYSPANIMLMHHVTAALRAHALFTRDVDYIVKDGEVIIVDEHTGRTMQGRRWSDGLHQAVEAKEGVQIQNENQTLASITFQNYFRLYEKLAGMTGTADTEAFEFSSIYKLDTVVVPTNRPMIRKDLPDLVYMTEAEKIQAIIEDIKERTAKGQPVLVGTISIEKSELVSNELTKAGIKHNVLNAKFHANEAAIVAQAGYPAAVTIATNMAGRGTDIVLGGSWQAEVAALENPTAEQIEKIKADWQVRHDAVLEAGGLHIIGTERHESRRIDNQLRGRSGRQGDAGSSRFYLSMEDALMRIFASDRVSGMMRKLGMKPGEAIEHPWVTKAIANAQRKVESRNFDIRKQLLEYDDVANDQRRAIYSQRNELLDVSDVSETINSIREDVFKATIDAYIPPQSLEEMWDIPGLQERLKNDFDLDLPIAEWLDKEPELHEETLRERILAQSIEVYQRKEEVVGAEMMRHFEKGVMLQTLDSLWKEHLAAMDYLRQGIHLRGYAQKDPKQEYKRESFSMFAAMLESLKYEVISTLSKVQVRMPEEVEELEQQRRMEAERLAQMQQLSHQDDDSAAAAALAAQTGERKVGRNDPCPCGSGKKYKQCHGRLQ

For `Cc1ccc(NC2CCN(C(=O)c3ccsc3)CC2)nn1`, the Percent Effect in experiment [1] was -9.11%; in experiment [2], 10.4%; in experiment [3], -1.87%; in experiment [4], 1.46%; in the experiment on Trypanosoma cruzi it was -6.37%; in experiment [5] it was -1.07%. For the same molecule, the Percent Effect was 5.57% in experiment [6]; 30% in the experiment filed under Homo sapiens; 6.8% in experiment [7]; 9.76% in [8]; -2% in [9].

Take `CN(C(=O)c1ccccc1Cl)C1CCN(c2ccccn2)CC1`: the Percent Effect in experiment [1] is -6.46%; in [2], 23.4%; in experiment [3], -2.17%; in experiment [4], -1.36%; with Trypanosoma cruzi, 6.95%; in experiment [5], -2.32%. In addition, the Percent Effect in experiment [6] was 12.7%; in the experiment listed under Homo sapiens it was 9.9%; in experiment [7] it was 7.62%; in experiment [8] it was 23.5%; in experiment [9] it was -2.92%.

Consider `COc1cc(N2C[C@@H]3COC[C@]3(COc3cccnc3)C2)ncn1`, for which the Percent Effect in [1] was -4.12%; in experiment [2], 16.2%; in experiment [3], 3.02%; in [4], -8.65%; in the experiment on Trypanosoma cruzi, 5.38%; in experiment [5] it was -2.87%. For the same molecule, the Percent Effect is 18.4% in experiment [6]; 21.1% in the experiment filed under Homo sapiens; 2.16% in experiment [7]; 12.8% in experiment [8]; -1.83% in experiment [9].

Turning to `CNS(=O)(=O)c1ccc(C(=O)NC2CCOc3ccccc32)o1` (stereo unspecified), the Percent Effect in [1] was -5.29%; in experiment [2], 18.4%; in experiment [3], 0.291%; in experiment [4] it was 1.37%; in the experiment on Trypanosoma cruzi, 0.682%; in experiment [5] it was -3.55%. The Percent Effect in experiment [6] is 11.8%; in the experiment filed under Homo sapiens, 17.5%; in experiment [7], 2.13%; in [8], 18.2%; in [9], -7.69%.

Turning to `CCOc1ncccc1NC(=O)c1sccc1C`, the Percent Effect was -2.31% in [1]; -1.39% in experiment [2]; 2.84% in experiment [3]; -14.7% in [4]; -4.57% in the experiment with Trypanosoma cruzi; 2.21% in experiment [5]. In addition, the Percent Effect in experiment [6] is 23.2%; in the experiment listed under Homo sapiens it was -6.94%; in [7] it was 4.21%; in [8] it was 7.69%; in experiment [9] it was 4%.

Take `O=S1(=O)COCCN1Cc1cccc(Cl)c1`: the Percent Effect is -1.74% in experiment [1]; 5.41% in experiment [2]; -2.78% in experiment [3]; 6.98% in experiment [4]; 7.92% in the experiment on Trypanosoma cruzi; -1.91% in [5]. The Percent Effect in [6] was 13.4%; in the experiment filed under Homo sapiens, 17.7%; in experiment [7], 8.99%; in [8], 12.2%; in experiment [9], -2.28%.

Take `CCc1nnc2n1CCN(Cc1csc(-c3ccsc3)n1)C2`: the Percent Effect in [1] is -1.79%; in [2], -6.94%; in experiment [3] it was 1.22%; in experiment [4], -3.25%; in the experiment with Trypanosoma cruzi, 0.68%; in experiment [5], 0.883%. Further, the Percent Effect in experiment [6] was 13.5%; in the experiment listed under Homo sapiens, -14.4%; in [7], 4.21%; in experiment [8], 2.56%; in experiment [9], -0.47%.

Turning to `COCCNC(=O)CCc1c(C)nn(-c2nc(C)c(C)c(=O)[nH]2)c1C`, the Percent Effect in experiment [1] was 0.376%; in experiment [2], 7.79%; in experiment [3], -3.21%; in [4], -3.83%; in the experiment with Trypanosoma cruzi it was -7%; in experiment [5] it was 23.9%. In addition, the Percent Effect is 8.01% in experiment [6]; 4.73% in the experiment filed under Homo sapiens; 8.47% in experiment [7]; 14.1% in experiment [8]; -7.76% in experiment [9].

For `CN(CCc1ccccc1)Cc1cc(C(=O)N2CCCC2(C)C)no1`, the Percent Effect in experiment [1] is 8.96%; in experiment [2] it was 13.7%; in experiment [3] it was -8.24%; in experiment [4] it was 6.18%; with Trypanosoma cruzi, -2.38%; in experiment [5], -17.6%. Also, the Percent Effect is 11% in experiment [6]; 33.7% in the experiment filed under Homo sapiens; 8.33% in experiment [7]; 11.1% in [8]; -0.0446% in experiment [9].

For the molecule `O=C(NCC1CCS(=O)(=O)C1)c1sccc1-c1ccc(F)cc1` (stereo unspecified), the Percent Effect is -4.74% in experiment [1]; -54% in [2]; -1.29% in experiment [3]; 24.1% in experiment [4]; 8.5% with Trypanosoma cruzi; 4.71% in [5]. For the same molecule, the Percent Effect in [6] was 13.3%; in the experiment filed under Homo sapiens, 4.09%; in [7] it was 4.3%; in [8], 18.5%; in experiment [9] it was 0.115%.

With `Cc1nc(C(=O)N2CCCC2c2c(C)nn(C)c2C)ccc1C#N` (stereo unspecified), the Percent Effect was -5.64% in experiment [1]; -1.27% in experiment [2]; 7.49% in experiment [3]; 4.58% in experiment [4]; -2.36% in the experiment with Trypanosoma cruzi; 1.07% in experiment [5]. The Percent Effect was determined as 16.1% in experiment [6]; 4.46% in the experiment filed under Homo sapiens; 0% in [7]; 2.53% in experiment [8]; 10.7% in experiment [9].

These data come from ChEMBL document CHEMBL3988442, “University of Dundee, Small-Polar-MMV Screening Library” (2021).
